Among the data in PubChem BioAssay AID488969 (Vanderbilt High Throughput Screening Facility, 2010) are z-score values, retold here.

The full ranking holds about 110,000 compounds; the median of “z-score” is about -0.1, and the highest 2% start at about 2. Many of the other results were omitted from the sample, so the highest values are more common in it than they were. The source made the active and inactive calls.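 Rule for the calls: active = z-score in the third read window above 3 or below -3; inactive = the rest.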

The target of the assay is Metabotropic glutamate receptor 8 (Rattus norvegicus) (UniProt P70579). In words: rat mGluR8 modulators via GIRK flux, primary screen, cell-based, thallium flux, HTS (AID 488969). The conditions noted are these: HEK293 rat mGluR8, GIRK (G protein-gated inwardly rectifying potassium channel) thallium flux, FluoZin2; at 10 µM; stronger effect = higher value; submaximal glutamate (EC20) added with thallium.
Chain of Metabotropic glutamate receptor 8 (Rattus norvegicus) (P70579 whole entry, looked up): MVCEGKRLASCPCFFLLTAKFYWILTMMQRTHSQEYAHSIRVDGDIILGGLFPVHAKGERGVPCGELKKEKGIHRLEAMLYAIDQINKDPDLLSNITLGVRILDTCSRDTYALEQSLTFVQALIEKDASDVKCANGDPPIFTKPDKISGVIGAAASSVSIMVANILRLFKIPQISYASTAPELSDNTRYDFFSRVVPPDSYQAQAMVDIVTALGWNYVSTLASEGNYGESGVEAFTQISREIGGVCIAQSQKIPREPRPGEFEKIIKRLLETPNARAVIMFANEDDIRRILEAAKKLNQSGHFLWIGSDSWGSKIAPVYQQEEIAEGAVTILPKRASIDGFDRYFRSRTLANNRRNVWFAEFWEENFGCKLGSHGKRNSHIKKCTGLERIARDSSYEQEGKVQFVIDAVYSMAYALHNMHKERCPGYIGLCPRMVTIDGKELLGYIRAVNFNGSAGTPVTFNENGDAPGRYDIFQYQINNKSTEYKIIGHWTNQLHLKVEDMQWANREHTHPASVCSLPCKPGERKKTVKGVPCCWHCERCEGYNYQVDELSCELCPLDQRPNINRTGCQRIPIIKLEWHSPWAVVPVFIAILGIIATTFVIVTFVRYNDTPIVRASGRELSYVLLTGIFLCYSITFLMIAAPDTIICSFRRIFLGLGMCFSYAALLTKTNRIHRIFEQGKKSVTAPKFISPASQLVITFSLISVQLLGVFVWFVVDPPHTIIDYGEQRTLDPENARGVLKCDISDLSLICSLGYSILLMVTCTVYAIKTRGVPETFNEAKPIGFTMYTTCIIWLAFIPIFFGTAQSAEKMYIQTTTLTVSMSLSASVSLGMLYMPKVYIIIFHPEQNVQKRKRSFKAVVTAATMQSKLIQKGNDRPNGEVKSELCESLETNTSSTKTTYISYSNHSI
The compound `CCCCc1nnc(NC(=O)CCSc2ccccc2)s1` gave a z-score of 0.0449. Compound `CN(C)CCCOC(=O)c1ccc(Cl)cc1Cl` showed a z-score of 0.77.

Compound `C=CCSc1[nH]c(=O)cc(C)c1C(N)=O` had a z-score of 0.533. The figure for `Cc1ccc(NC(=S)N=Nc2c(O)n(C)c3ccc(S(=O)(=O)N4CCOCC4)cc23)cc1` is 3.93 (active); for `O=C(COc1ccccc1)Nc1nc(-c2cccs2)cs1` it is 2.15.

The compound `Cn1c(SCC(N)=O)nnc1-c1ccccc1` returned a z-score of 0.403. Next, `Cc1cc(NC(=O)COC(=O)c2cccc(OCc3ccccc3)c2)no1`: 0.388. Next, `COc1cc2c(cc1NC(=O)Nc1ccc(C)cc1)oc1ccccc12`: -0.398; `CCN(CC)S(=O)(=O)c1cccc(-c2nnc(C(=O)c3ccc(C(F)(F)F)cc3)o2)c1`: -0.091; `CC(C)CC(NS(=O)(=O)c1ccc2c(c1)oc(=O)n2C)C(=O)NC1CCCc2ccccc21` (stereo not drawn): 5.09 (active). In the case of `O=C(NC(=S)Nc1ccccn1)c1cc(-c2ccccc2)nc2ccccc12`, the z-score is 3.22 (active). Consider `CCn1nnc(-c2ccccc2NC(=O)c2cc(OC)cc(OC)c2)n1`, for which the z-score was -0.139. The figure for `CCC(=O)N1CCN(c2ccccc2NC(=O)COc2cccc(C)c2)CC1` is 13 (active); for `CCOC(=O)c1[nH]c2ccc(OC)cc2c1NC(=S)N1CCN(c2ccc(F)cc2)CC1` it is 0.623. Regarding `O=C(NNC(=S)Nc1ccccc1)C1CC1`, the z-score came out at -0.336. Next, `O=C(NCc1ccncc1)C1CCCN(S(=O)(=O)Cc2ccccc2)C1` (stereo not drawn): -0.193. The figure for `O=C(CS(=O)(=O)c1ccc2ccccc2c1)Nc1ccccc1Cl` is -0.351; for `O=C(NCC1CCCO1)C(c1cccs1)N(Cc1ccccc1Cl)C(=O)c1ccc(-c2ccccc2)[nH]1` (stereo not drawn) it is 2.14.

`O=C(NC1CC1)C1CCCN1S(=O)(=O)c1ccc2ccccc2c1` (stereo not drawn) had a z-score of -0.112. Compound `CCCOc1ccccc1Nc1nnc(C)c(=O)[nH]1` showed a z-score of 0.409. Next, `O=C(COc1ccc(Br)cc1CO)Nc1ccccc1F`: -0.0395; `O=C1c2ccccc2NC(c2cccc(Cl)c2)N1N=C1CCCCCC1` (stereo not drawn): -0.359. With `CC1(C)CC(c2nc(-c3ccc(Cl)cc3)cs2)CCS1` (stereo not drawn), the z-score was 0.117. Compound `CCOC(=O)C1=NN(C(C)=O)C2(CC(=O)N(c3cccc(C)c3)C2=O)C1` (stereo not drawn) showed a z-score of -0.0266. The figure for `S=c1[nH]nc(-c2ccco2)n1/N=C/c1ccc(Cl)cc1` is -0.0483. In the case of `Cc1cccc(NC(=S)NCC(c2cccnc2)N(C)C)c1` (stereo not drawn), the z-score was 0.286. Next, `O=C(Nc1nnc(-c2ccc3c(c2)CCCC3)o1)c1ccc(Cl)cc1Cl`: 15.6 (active); `CCCn1c(=N)n(CC(O)COc2cccc(C)c2)c2ccccc21` (stereo not drawn): 3.74 (active). Compound `CC(=O)c1ccc(N2Cc3ccccc3/C2=N\C(=O)Nc2ccccc2)cc1` returned a z-score of -0.211. `CN(C)S(=O)(=O)N(CC(=O)Nc1ccccc1F)c1ccccc1` had a z-score of 0.148. Take `O=c1c2c(nc3c(-c4cccc(Br)c4)c[nH]n13)CCCC2`: the z-score is 6.35 (active). The figure for `N#CCCn1c(SCC(=O)NCC2CCCO2)nc2ccccc21` (stereo not drawn) is -0.368.

In turn, `CCc1ccc(/C=C\C(=O)N2CCc3ccccc3C2)cc1` displayed a z-score of -0.105. The figure for `Cn1c(CN2CCN(C(=O)c3ccccc3)CC2)nc2cc([N+](=O)[O-])ccc21` is 0.0497; for `CC1(C)CC(=O)c2sc(NC(=O)CN3C(=O)CCC3=O)nc2C1` it is 2.59.

Consider `CCOc1ncccc1C(=O)OCc1nnc(-c2ccccc2)o1`, for which the z-score is -0.473. Turning to `COc1ccc2c(c1)c1nc3ccccc3nc1n2Cc1ccc(OC(C)C)c(OC)c1`, the z-score came to -0.644.

Compound `O=C(NCc1ccco1)c1ccc(S(=O)(=O)c2cccc(S(=O)(=O)N3CCOCC3)c2)cc1` gave a z-score of 0.0723.

As for `COCc1nnc(NC(=O)c2cccs2)s1`, the z-score is -0.0696.

On to `Cc1cc(C)cc(NC(=O)CSc2nc3ccncc3[nH]2)c1`, for which the z-score stood at 2.24. Take `CC(C)c1ccc(-c2noc(C3CCCN(C(=O)c4ccc(F)cc4F)C3)n2)cc1` (stereo not drawn): the z-score is -0.983. Compound `Cc1ccccc1CSCc1nc2ccccc2[nH]1` showed a z-score of -0.127.

`Cc1ccc2oc(-c3cccc(NC(=O)Cc4cccs4)c3)nc2c1`: the z-score worked out at 0.0421.

The compound `CC(=O)Nc1nc(=S)ss1` registered a z-score of 0.468.

Regarding `CCCCNC(=S)NC(=O)c1ccccc1Br`, the z-score was 6.17 (active). The figure for `O=C(CSc1ccc(-c2ccc(F)cc2)nn1)N1CCN(c2ccccc2)CC1` is -0.139; for `Cn1cccc1CNC1CCCC1` it is -1.43. Next, `NC(=O)C1CCN(Cc2nc3ccccc3c(=O)[nH]2)CC1`: -0.276; `CN1CCN(C(=O)CN(c2cc(C(F)(F)F)ccc2Cl)S(C)(=O)=O)CC1`: 2.63; `COc1ccc(-c2nnc(SCc3nnc(-c4ccc(Cl)cc4)o3)n2-c2ccccc2)cc1`: -1.79. The figure for `Cc1nn(C)cc1NC(=O)CC12CC3CC(CC(C3)C1)C2` is -0.0159; for `Cc1noc(C)c1CSc1ccccc1C(=O)Nc1nccs1` it is 0.618; for `Nc1[nH]c(=S)[nH]c(=O)c1-c1ccccc1` it is 2.2. `CCN=c1scc(C)n1/N=C/c1ccsc1` showed a z-score of -0.0195. Next, `O=C1CC(c2cccs2)Sc2nc3ccccc3n21` (stereo not drawn): 1.16; `CCOC(=O)C1C(=O)Nc2nc3ccccc3n2C1C(C)C` (stereo not drawn): -0.438. The figure for `O=C(NNS(=O)(=O)c1ccc(Cl)cc1)c1sccc1-n1cccc1` is 0.249. The figure for `C=CCNC(=S)N/N=C/c1cn(-c2ccccc2)nc1-c1ccc(OC)cc1` is -0.184. The compound `COc1cc(CNc2nc3ccccc3n2C)cc(OC)c1OC` gave a z-score of -0.245. Next, `CNC(=O)c1ccc2nc(NC(C)=O)sc2c1`: 8.42 (active). In the case of `Cc1ccc(C)c(C(=O)CN2C3=NCCCN3c3ccccc32)c1`, the z-score was 0.0716. The figure for `CC1CCN(c2ccc(NC(=S)NC(=O)c3ccc(-c4cccc([N+](=O)[O-])c4)o3)cc2)CC1` is -0.0494; for `O=C(NCC1CCCO1)C1CCN(S(=O)(=O)c2cccc3cccnc23)CC1` (stereo not drawn) it is -0.104. Consider `O=C(NC(=S)Nc1ccc(CN2CCOCC2)cc1)c1ccc([N+](=O)[O-])cc1`, for which the z-score is 0.649. The compound `CS(=O)(=O)N1CCC(C(=O)NCc2ccco2)CC1` registered a z-score of 0.432. On to `COC(=O)CSc1nc2ccccc2o1`, for which the z-score was -0.541. The figure for `CCOC(=O)c1ccc(NC(=S)NC2CCCC2)cc1` is 2.61; for `Cn1c(=O)oc2cc(S(=O)(=O)NC3CCCc4ccccc43)ccc21` (stereo not drawn) it is 0.254; for `CCCc1nn(C)c2c(=O)[nH]c(-c3ccccc3OCC)nc12` it is -0.237. As to `O=C1CN(C(=O)CSc2nc3ccccc3n2CCc2ccccc2)c2ccccc2N1`, the z-score turned out to be -0.346.

On to `N#CC1=C(SCC(=O)NCc2ccccc2)NC(=O)CC1c1ccco1` (stereo not drawn), for which the z-score came out at 1.77.

On to `CCOc1ccc(NC(=O)c2cc3cc4ccc(OC)cc4nc3o2)cc1`, for which the z-score stood at 0.334. Next, `Clc1ccc2c(NNc3ccccc3Cl)ccnc2c1`: -0.353; `O=C1CC(c2cccc(F)c2)SC(N(c2ccccc2)c2ccccc2)=N1` (stereo not drawn): -0.127; `O=C(Nc1cccc(S(=O)(=O)N2CCCC2)c1)c1ccc2c(=O)n3c(nc2c1)CCCCC3`: -1.24.

In turn, `Cc1ccc(NC(=O)CN(C)S(=O)(=O)c2cnc[nH]2)cc1C` had a z-score of 2.45. Take `CCc1ccc2oc(-c3cccc(N)c3)nc2c1`: the z-score is -0.135. The figure for `CCNC(=S)N/N=C1\C(=O)c2cccc3cccc1c23` is 12.9 (active). The compound `O=C(O)C1C2C=CC(C2)C1C(=O)NCCc1ccncc1` (stereo not drawn) yielded a z-score of 0.718. Turning to `CCOC(=O)COc1c(OC)cc(Cl)cc1C1Nc2ccccc2C(=O)N1c1ccccc1` (stereo not drawn), the z-score is 0.355. The figure for `CCCn1c(SCC(=O)N2N=C3/C(=C/c4ccc(OC)cc4)CCCC3C2c2ccc(OC)cc2)n[nH]c1=O` (stereo not drawn) is -0.0176; for `COc1ccc2nc(N3C(=O)CC(C(C)c4ccccc4)C3=O)sc2c1` (stereo not drawn) it is -0.143; for `COc1ccc(C(C#N)N2N=C(c3ccccc3)CC2c2ccccc2)cc1OC` (stereo not drawn) it is 0.0225. `NC(=S)N/N=C/c1ccccc1` came in with a z-score of 0.103. Next, `O=C(Oc1ccc(Br)cc1C(=S)N1CCCCC1)c1cc([N+](=O)[O-])cc([N+](=O)[O-])c1`: 0.762; `CCN(CC)C(=O)CSc1nc2ncccc2[nH]1`: 1.1; `COc1ccc(CC(=O)NNC(=S)Nc2ccccc2)cc1Br`: 0.376.

As for `CCC(Oc1ccccc1)C(=O)N1CCN(C(=O)C(CC)Oc2ccccc2)CC1` (stereo not drawn), the z-score stood at -0.159.

Compound `COC(=O)c1sc(NC(=S)NC(=O)c2ccccc2)nc1C` registered a z-score of 2.47. Next, `CC(=O)c1cn(CC(=O)NCc2ccc3c(c2)OCO3)c2ccccc12`: -0.0873; `Cn1c(=O)c2c(nc(SCc3ccccc3)n2Cc2ccc(Cl)cc2)n(C)c1=O`: -0.333. The figure for `CCn1c(O)c(N=NC(=O)CNc2cccc(C)c2)c2ccccc21` is 1.4; for `O=C(c1ccc(CS(=O)(=O)c2ccc(Br)cc2)o1)N1CCN(c2ncccn2)CC1` it is 3.31 (active). The figure for `CCc1ccc2c(c1)C1(NN=C(c3ccccc3)S1)C(=O)N2` (stereo not drawn) is 0.104. The compound `CCOc1ccc(/C=C2\SC(=O)N(CCNC(=O)C3COc4ccccc4O3)C2=O)cc1OC` (stereo not drawn) showed a z-score of -0.337. Compound `Cc1nc(NCCc2ccc(S(N)(=O)=O)cc2)c2c3c(sc2n1)CCC3` had a z-score of -0.34.

In turn, `Cc1ccc2c(Cl)cc(Cl)c(OCC(=O)Nc3cc(S(=O)(=O)N(C)C)ccc3C)c2n1` returned a z-score of -0.0675.

`Cc1c(C(=O)NCc2cccnc2)oc2ccc(S(=O)(=O)N3CCC4(CC3)OCCO4)cc12`: the z-score is 5.95 (active). `O=C(NC(=S)Nc1cccc(NC(=O)c2ccccc2)c1)c1cccc([N+](=O)[O-])c1` showed a z-score of -0.0765. With `Cc1onc(-c2c(Cl)cccc2Cl)c1C(=O)N1CCc2ccccc2C1`, the z-score is 0.0144. As to `CCOc1c2ccc(C(=O)NCc3cc(C(F)(F)F)cc(C(F)(F)F)c3)cc2nn1C`, the z-score is 0.112. On to `O=C(COc1ccc(Cl)cc1)Nc1nnc(-c2ccc3c(c2)CCCC3)o1`, for which the z-score is -0.441. With `Cc1c(CCOC(=O)C2C3CC4CC(C3)CC2C4)sc[n+]1CC(=O)c1ccc(Br)cc1` (stereo not drawn), the z-score worked out at 2.48.

`COc1cc(-c2nnc(SCC(=O)N3CCCC3)o2)cc(OC)c1OC` registered a z-score of 2.2.

`Cc1ccc(Oc2ncc(CN3CC(C)OC(C)C3)s2)cc1` (stereo not drawn) yielded a z-score of -0.107. The figure for `CC(=O)c1c(N2CCN(C)CC2)[nH]c(-c2ccccc2)nc1=S` is 0.167; for `Cc1ccc2oc(C(=O)Nc3nnc(C)s3)c(C)c2c1` it is -0.9; for `COC(=O)Cc1[nH]nc2c1C(c1c[nH]c3ccccc13)C(C#N)=C(N)O2` (stereo not drawn) it is -0.415.
